Active and inactive are the calls of the source.

This passage reports composite z-score, composite Z-score and z-score results from PubChem BioAssay.

For one test, the target named is Albumin (Bos taurus) (UniProt P02769). Briefly: bovine serum albumin binders on microarray, profiling panel, artefact control for SMM control protein annotation, biochemical, small-molecule microarray, Alexa647 label, 635/667 nm fluorescence (AID 1118).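 Further: score merges 667 nm emission intensity and signal-to-noise per printed compound spot.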 The settings on record: BSA-A647 binding, fluorescence 635 nm, higher = more signal.
A short description of test [1]: small-molecule microarray binders of probe aXIP, primary screen, biochemical, NeuroSMM set, 635/667 nm fluorescence (AID 1119).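 Further: probe is the protein aXip251-270 applied at 1 µg/mL to compound-printed slides; binding of probe to printed compounds measured as 667 nm fluorescence plus signal to noise.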 The settings on record: higher = more signal, called active from +8 up or from −8 down.
A short description of test [2]: small-molecule binders of probe aNOTCH3, primary screen, biochemical, small-molecule microarray, 635/667 nm fluorescence (AID 1120).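 Further: probe is a biotin-tagged antibody raised against NOTCH3 rather than NOTCH3 protein; score merges spot fluorescence near 667 nm with spot signal to noise.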 The settings on record: higher = more signal.
Test [3] is described as follows: small-molecule binders of probe aNOTCH2, primary screen, biochemical, small-molecule microarray, 635/667 nm fluorescence (AID 1121).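 Further: score merges feature fluorescence read at 667 nm with its signal to noise.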 The settings on record: higher = more signal.
For test [4], the target named is Carbonic anhydrase 2 (Homo sapiens) (UniProt P00918). Briefly: CAII small-molecule binders, profiling panel, biochemical, small-molecule microarray, Alexa647-labelled CAII (AID 1122). The settings on record: CAII-A647 binding fluorescence, higher = more signal.
The nature of test [5]: COS7 lysate on small-molecule microarray, probe aHis, 635 nm (AID 1123).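 Further: z-score combines 667nm fluorescence intensity with signal-to-noise per printed compound spot.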 To be noted: COS7 cell lysate, fluorescence, higher = more signal.
Test [6] can be described thus: compound binding in COS7 lysate, probe aLAP1, primary screen, cell lysate, small-molecule microarray (AID 1124).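 Further: lysate comes from COS7 cells expressing LAP1 and is applied at 0.3 µg/mL; score merges spot fluorescence near 667 nm with signal-to-noise over triplicate slides.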 To be noted: probe aLAP1, fluorescence, higher = more signal.
The next test deals with Sam68 (KHDRBS1). Briefly: Sam68 small-molecule binders, primary screen, biochemical, small-molecule microarray, 635 nm fluorescence (AID 1125).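 Further: score merges 667 nm channel intensity with signal to noise over triplicate slides.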 The settings on record: small-molecule microarray binding, higher = more signal.
Test [7] concerns Chordin-like protein 2 (CHRDL2). Briefly: CHRDL2 small-molecule binders, primary screen, biochemical, small-molecule microarray, 635 nm fluorescence (AID 1126).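 Further: printed compound slides probed with Chrdl2 protein at 4 µg/mL for 1 h at 4 C; score merges 667 nm emission intensity with signal to noise over three replicate slides.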 The settings on record: small-molecule microarray binding, fluorescence 635 nm; higher = more signal.
Test [8] concerns the target Concanavalin-A (Canavalia ensiformis) (UniProt P02866). Briefly: ConA small-molecule binders, primary screen, artefact control for SMM control protein annotation, biochemical, small-molecule microarray, Alexa647 label, 635 nm (AID 1127).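 Further: z combines 667 nm emission intensity with signal-to-noise across three replicate slides.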 The settings on record: ConA-A647 binding fluorescence, higher = more signal.
Test [9] can be described thus: anti-His antibody binders, primary screen, artefact control for SMM control protein annotation, biochemical, small-molecule microarray, 635 nm fluorescence (AID 1128).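 Further: score merges feature fluorescence with signal-to-noise for each printed compound spot.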 The settings on record: anti-His Alexa647 antibody binding, higher = more signal.
The subject of test [10] is Human papillomavirus type 1a E7 protein (residues 1-88). Briefly: HPV1a E7 small-molecule binders, primary screen, biochemical, small-molecule microarray, residues 1-88, 635 nm (AID 1129). The settings on record: small-molecule microarray binding, fluorescence 635 nm; higher = more signal.
In test [11] the target is Focal adhesion kinase 1 (Homo sapiens) (UniProt Q05397). Briefly: small-molecule microarray binders of FAK, primary screen, biochemical, 635/667 nm fluorescence, BSA, DTT (AID 1130).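 Further: composite of spot emission at 667 nm and signal to noise over triplicate slides.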 The settings on record: PTK2 binding, 635 nm fluorescence, higher = more signal.
The test system of test [12] is Fibrinogen (Alexa647-labelled). Briefly: fibrinogen binders on compound microarrays, profiling panel, artefact control for SMM control-protein annotation, biochemical, small-molecule microarray, 635/667 nm fluorescence (AID 1131).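 Further: z-score merges 667 nm fluorescence with per-spot signal-to-noise over triplicate slides.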 The settings on record: fibrinogen-A647 binding fluorescence, higher = more signal.
In test [13] the target is Follistatin (Homo sapiens) (UniProt P19883). Briefly: follistatin binders on small-molecule microarrays, primary screen, biochemical, small-molecule microarray, 635/667 nm fluorescence (AID 1132). To be noted: FST binding, 635 nm fluorescence, higher = more signal.
In test [14] the target is Fibroblast growth factor 2 (Homo sapiens) (UniProt P09038). Briefly: FGF2 binders on small-molecule microarrays, primary screen, biochemical, small-molecule microarray, 635/667 nm fluorescence (AID 1133). To be noted: small-molecule microarray binding, FGF2, fluorescence 635/667; higher = more signal.
Test [15] in a line: mitochondrial membrane potential change in A549 cells, profiling panel, cell-based, JC-1 fluorescence, basal, 24 h, 100 nL (AID 1138).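 Further: A549 lung adenocarcinoma cells under basal conditions with no added stimulus; test concentration not given here.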 To be noted: higher = more signal.
In another test the test system is Lefty1. Briefly: Lefty1 binders on small-molecule microarrays, primary screen, biochemical, small-molecule microarray, 635/667 nm fluorescence (AID 1139). The settings on record: small-molecule microarray binding, fluorescence 635/667; higher = more signal.
Test [16] relates to wheat germ agglutinin (Triticum aestivum), Alexa647-labelled. Briefly: wheat germ agglutinin binders on compound microarrays, profiling panel, artefact control for SMM control-protein annotation, biochemical, small-molecule microarray, 635/667 nm fluorescence (AID 1140).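 Further: score merges 667 nm feature emission with signal to noise over triplicate slides.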 To be noted: WGA-A647 binding, 635 nm fluorescence, higher = more signal.
The target of test [17] is Luciferin 4-monooxygenase (Photinus pyralis) (UniProt P08659). Briefly: firefly luciferase enzyme inhibitors, primary screen, biochemical, luminescence, purified enzyme, 2006 set (AID 1141).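 Further: cell-free assay with purified firefly luciferase at 100 ng per well in PBS; test concentration not given here.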 The settings on record: SteadyGlo luminescence, 30 min, higher = more signal, called active from +8 up or from −8 down.
Sequence of Luciferin 4-monooxygenase (Photinus pyralis) (P08659 whole entry, looked up): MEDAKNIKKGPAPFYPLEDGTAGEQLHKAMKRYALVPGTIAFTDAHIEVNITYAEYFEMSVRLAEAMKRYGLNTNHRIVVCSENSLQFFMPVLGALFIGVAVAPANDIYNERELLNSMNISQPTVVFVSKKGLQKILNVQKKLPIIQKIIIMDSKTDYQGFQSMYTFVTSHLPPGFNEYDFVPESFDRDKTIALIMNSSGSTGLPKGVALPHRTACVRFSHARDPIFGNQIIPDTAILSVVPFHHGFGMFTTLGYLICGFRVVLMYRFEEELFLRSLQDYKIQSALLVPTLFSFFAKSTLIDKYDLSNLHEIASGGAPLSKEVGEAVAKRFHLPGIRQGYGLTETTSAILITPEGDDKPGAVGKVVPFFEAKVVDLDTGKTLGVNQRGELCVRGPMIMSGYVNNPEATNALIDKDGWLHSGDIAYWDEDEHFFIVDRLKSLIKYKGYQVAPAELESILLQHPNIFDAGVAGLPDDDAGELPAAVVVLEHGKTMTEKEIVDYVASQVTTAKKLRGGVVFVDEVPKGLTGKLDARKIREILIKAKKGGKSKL

Sequence of Fibroblast growth factor 2 (Homo sapiens) (P09038 whole entry, looked up): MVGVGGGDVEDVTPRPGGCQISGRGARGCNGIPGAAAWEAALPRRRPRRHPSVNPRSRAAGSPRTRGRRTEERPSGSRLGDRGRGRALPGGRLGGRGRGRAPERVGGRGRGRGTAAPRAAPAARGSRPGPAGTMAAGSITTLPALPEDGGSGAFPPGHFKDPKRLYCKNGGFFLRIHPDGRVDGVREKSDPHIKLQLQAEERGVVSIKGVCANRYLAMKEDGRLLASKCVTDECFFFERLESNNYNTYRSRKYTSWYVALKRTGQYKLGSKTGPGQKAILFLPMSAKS
Sequence of Concanavalin-A (Canavalia ensiformis) (P02866 whole entry, looked up): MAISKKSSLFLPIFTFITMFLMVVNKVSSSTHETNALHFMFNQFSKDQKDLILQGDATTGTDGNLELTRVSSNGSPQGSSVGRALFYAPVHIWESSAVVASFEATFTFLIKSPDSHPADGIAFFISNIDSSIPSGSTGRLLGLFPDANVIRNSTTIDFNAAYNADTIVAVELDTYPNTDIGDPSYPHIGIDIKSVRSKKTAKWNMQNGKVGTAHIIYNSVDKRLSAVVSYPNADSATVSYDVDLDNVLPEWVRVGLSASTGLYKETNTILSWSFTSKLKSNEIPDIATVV
Sequence of Albumin (Bos taurus) (P02769 whole entry, looked up): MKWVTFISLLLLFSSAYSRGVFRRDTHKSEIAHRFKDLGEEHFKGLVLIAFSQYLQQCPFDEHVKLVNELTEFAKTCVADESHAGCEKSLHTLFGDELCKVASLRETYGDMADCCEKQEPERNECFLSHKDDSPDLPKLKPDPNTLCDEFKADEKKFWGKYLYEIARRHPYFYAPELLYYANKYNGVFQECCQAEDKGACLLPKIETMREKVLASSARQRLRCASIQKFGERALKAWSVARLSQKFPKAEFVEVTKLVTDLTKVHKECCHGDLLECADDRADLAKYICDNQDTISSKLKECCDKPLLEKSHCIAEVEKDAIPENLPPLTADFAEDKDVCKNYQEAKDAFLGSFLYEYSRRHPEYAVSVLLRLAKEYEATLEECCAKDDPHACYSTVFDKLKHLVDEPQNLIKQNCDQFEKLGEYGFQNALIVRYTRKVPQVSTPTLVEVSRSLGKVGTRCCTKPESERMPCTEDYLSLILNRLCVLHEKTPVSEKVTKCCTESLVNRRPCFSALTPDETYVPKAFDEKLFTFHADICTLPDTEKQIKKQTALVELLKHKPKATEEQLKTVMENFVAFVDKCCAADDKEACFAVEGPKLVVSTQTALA
Sequence of Follistatin (Homo sapiens) (P19883 whole entry, looked up): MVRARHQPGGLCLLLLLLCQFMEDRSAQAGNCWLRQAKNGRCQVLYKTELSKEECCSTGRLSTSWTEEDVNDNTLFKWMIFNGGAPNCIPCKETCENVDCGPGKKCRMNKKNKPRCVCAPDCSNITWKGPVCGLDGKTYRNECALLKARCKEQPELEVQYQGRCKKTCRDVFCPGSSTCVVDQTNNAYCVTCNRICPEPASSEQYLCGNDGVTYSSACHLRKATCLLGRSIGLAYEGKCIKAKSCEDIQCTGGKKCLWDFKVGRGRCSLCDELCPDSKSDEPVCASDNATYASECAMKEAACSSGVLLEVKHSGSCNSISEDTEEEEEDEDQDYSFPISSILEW
Sequence of Focal adhesion kinase 1 (Homo sapiens) (Q05397 whole entry, looked up): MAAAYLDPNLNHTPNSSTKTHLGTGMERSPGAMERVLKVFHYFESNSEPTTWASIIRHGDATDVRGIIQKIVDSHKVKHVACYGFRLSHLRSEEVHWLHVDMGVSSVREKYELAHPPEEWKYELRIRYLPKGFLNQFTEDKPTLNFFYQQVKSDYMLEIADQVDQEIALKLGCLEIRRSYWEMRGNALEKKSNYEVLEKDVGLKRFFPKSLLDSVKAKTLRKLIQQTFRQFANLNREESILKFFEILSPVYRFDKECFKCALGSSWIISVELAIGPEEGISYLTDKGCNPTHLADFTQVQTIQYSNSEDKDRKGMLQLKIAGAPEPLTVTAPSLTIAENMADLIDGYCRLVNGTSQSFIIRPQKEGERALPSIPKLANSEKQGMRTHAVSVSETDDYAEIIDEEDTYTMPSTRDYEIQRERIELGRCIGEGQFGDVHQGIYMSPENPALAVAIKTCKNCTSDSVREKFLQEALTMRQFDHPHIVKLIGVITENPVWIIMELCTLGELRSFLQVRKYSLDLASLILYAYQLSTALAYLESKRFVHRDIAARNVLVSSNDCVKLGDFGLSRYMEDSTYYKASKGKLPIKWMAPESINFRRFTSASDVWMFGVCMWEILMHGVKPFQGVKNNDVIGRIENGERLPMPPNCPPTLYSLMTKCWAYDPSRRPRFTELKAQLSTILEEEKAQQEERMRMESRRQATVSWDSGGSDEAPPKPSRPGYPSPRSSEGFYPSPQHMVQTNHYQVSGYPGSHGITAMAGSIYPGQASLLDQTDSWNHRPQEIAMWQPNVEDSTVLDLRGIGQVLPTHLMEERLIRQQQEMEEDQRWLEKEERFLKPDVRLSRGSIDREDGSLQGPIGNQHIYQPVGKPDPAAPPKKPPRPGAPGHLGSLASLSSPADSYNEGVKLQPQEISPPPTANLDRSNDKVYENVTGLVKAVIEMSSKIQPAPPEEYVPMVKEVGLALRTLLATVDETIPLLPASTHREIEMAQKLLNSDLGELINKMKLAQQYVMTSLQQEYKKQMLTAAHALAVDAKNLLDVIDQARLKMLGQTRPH

In the case of `[N-]=[N+]=Nc1ccccc1C[C@@]1(C(=O)NCCN2CCOCC2)N=C(c2ccc(OCCCO)cc2)O[C@@H]1c1ccccc1N=[N+]=[N-]`, the composite z-score was 0.832 with Albumin (Bos taurus); 0.351 in test [2]; -0.0211 in test [3]; 0.556 in test [4]; 2.51 in test [5]; 0.865 in test [6]. Moreover, the composite z-score was 1.3 with Sam68 (KHDRBS1); -0.198 in test [7]; 1.04 in test [8]; 2.81 in test [9]; 1.24 in test [10]; 0.587 in test [11]. Moreover, the composite z-score came to 0.989 in test [12]; 1.2 in test [13]; 0.752 in test [14]; 0.383 with Lefty1; 0.898 in [16]. The composite Z-score in test [1] is -0.0662 (inactive). The z-score in test [15] was -0.381; in test [17], -1.71 (inactive).
`CCOC(=O)C1=C[C@@H](C(C)(C)C)N(S(=O)(=O)c2ccc(C)cc2)[C@H]1c1cccc2ccccc12`: the composite z-score with Albumin (Bos taurus) is 0.261; in [2], 0.0327; in test [3], -0.101; in test [4], 0.312; in [5], 1.76; in test [6] it was 0.0493. Further, the composite z-score is 1.05 in the test with Sam68 (KHDRBS1); -0.516 in test [7]; 1.05 in test [8]; 1.15 in test [9]; 0.716 in [10]; 0.191 in test [11]. Moreover, the composite z-score is 0.896 in [12]; 0.466 in test [13]; -0.195 in test [14]; 0.139 in the test on Lefty1; 0.437 in test [16]. The composite Z-score in test [1] is 0.592 (inactive). Also, the z-score was 2.89 in test [15] and 0.908 (inactive) in [17].
With `COc1ccc(CCNC(=O)[C@@]2(Sc3ccc(C)cc3)CC(=O)N(Cc3ccccc3C(F)(F)F)[C@@H]2c2ccc(CO)cc2I)cc1`, the composite z-score with Albumin (Bos taurus) is 0.589; in test [2], -0.357; in [3], 0.102; in test [4], 0.759; in test [5] it was 2.09; in test [6] it was -0.0867. Besides, the composite z-score with Sam68 (KHDRBS1) is -0.3; in test [7], -0.865; in [8], -0.71; in test [9] it was 2.42; in test [10] it was 0.0953; in test [11], -0.326. The composite z-score in test [12] was 0.685; in [13], -0.706; in [14], -0.512; in the test with Lefty1 it was -1.63; in test [16] it was 0.827. Moreover, the composite Z-score in [1] was -0.0511 (inactive). Moreover, the z-score in test [15] was 1.56; in [17], -0.555 (inactive).
Take `C=C(COC)C(=O)CC[C@@H](OC(C)=O)c1cccc(OCCO)c1`: the composite z-score in the test with Albumin (Bos taurus) was -0.693; in test [2], -0.0647; in test [3], -0.125; in test [4] it was 0.59; in [5] it was -0.591; in [6] it was -0.621. For the same compound, the composite z-score in the test on Sam68 (KHDRBS1) is -0.873; in [7], -0.109; in [8], -0.797; in [9] it was 0.0219; in [10], -1.04; in [11], -0.653. Moreover, the composite z-score in [12] is 0.567; in test [13] it was 1.09; in test [14], 1.48; in the test with Lefty1, 0.146; in test [16] it was 0.0226. The composite Z-score in [1] was -0.0662 (inactive). The z-score is 0.655 in test [15] and -1.76 (inactive) in test [17].
